Many of the other results were omitted from the sample, so hits are more common in it than they were.
AmpC no deterg – blocks E. coli AmpC beta-lactamase in detergent-free assay. AmpC nitrocefin hydrolysis, absorbance 480 nm, 0.0001% Triton. Potency, µM (doses to about 57.1 µM), actives largely listed as inhibitors. P00811. 330,000 tested, 0.52% active; further: nearly all actives have a fitted effect of over 20% in size
Target sequence (P00811 whole entry, looked up): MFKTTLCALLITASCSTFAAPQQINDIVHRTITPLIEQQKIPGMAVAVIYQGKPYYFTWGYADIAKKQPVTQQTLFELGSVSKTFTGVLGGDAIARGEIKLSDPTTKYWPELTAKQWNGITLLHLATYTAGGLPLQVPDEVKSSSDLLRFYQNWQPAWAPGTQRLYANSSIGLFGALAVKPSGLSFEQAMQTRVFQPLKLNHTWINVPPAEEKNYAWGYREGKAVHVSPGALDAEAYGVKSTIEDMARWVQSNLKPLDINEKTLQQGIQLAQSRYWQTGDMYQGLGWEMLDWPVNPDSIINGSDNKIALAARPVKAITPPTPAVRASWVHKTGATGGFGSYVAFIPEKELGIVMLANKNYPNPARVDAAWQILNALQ
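AmpC (5.3 nM in the dispensed reagent) in 20 mM phosphate pH 7.0 with 0.01% (detergent screen) or 0.0001% Triton X-100 was preincubated with compounds for 15 min at room temperature. Nitrocefin was then added from an 800 uM solution, and hydrolysis was followed at 480 nm.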
AMA1-RON2 inh – disrupts binding of P. falciparum AMA1 to RON2; Potency, µM (titrated, usually from 58.2 µM), most hits filed as inhibitors; AlphaScreen AMA1-biotinylated RON2 peptide binding; AID 720542; 360,000 tested, 0.2% active; further: nearly all actives have a fitted effect of over 45% in size
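AMA1 (3D7) with his tag at 25 nM final met compounds first, then biotinylated RON2 peptide at 25 nM; detection used donor plus acceptor beads, 10 µg/mL apiece, read by AlphaScreen after 30 min at room temperature.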
AmpC inh detg – inhibitors of E. coli AmpC beta-lactamase with detergent; Potency, µM (highest dose often 114 µM), actives largely listed as inhibitors; AmpC hydrolysis of nitrocefin, absorbance 480 nm, 0.01% Triton; 370,000 tested, 0.041% active; further: nearly all actives have a fitted effect of over 25% in size
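20 mM phosphate pH 7.0 + 0.01% (detergent screen) or 0.0001% Triton X-100; 5.3 nM AmpC reagent; cpd preinc 15 min RT; nitrocefin (800 uM stock) to start; A480 q20 s × 4 min; Activity was normalised to no-enzyme and no-compound control wells.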
Cycloheximide cs – affects cycloheximide protein synthesis inhibition readout, counter-screen; cell reporter, cycloheximide protein synthesis inhibition counterscreen; max response, %; 300,000 tested, 12% active; in the data active means max response mostly above about 13%, no sharp cut-off; inactive means mostly below about 14%; further: read at 38.3 µM for the half of the compounds with a filed dose
SARS PLpro yeast – SARS-CoV PLP inhibition in yeast; S. cerevisiae expressing SARS-CoV PLpro, growth rescue; Potency, µM (titrated, usually from 32.9 µM), hits mostly activators; 330,000 tested, 0.19% active; AID 485353; calls by dose curve; further: nearly all actives have a fitted effect of over 55% in size
Shiga toxin inh – inhibitors of Shiga toxin in Vero cells; Vero cells, Shiga toxin protein synthesis inhibition reporter; 290,000 tested, 9.2% active; inhibition, % at 38.7 µM; AID 2315; in the data active means inhibition mostly above about 28%, no sharp cut-off; inactive means mostly below about 43%
Each line names hits and unclear results; the compound was inactive in the other large screens. Unless noted, the call rests on the fitted dose curve; in most records, active means well fitted curve in the direction sought with a large enough effect; inconclusive means small, poorly fitted or top-dose-only effect, or another doubt; inactive means no such curve, though single readings can be large; an effect the other way counts as inactive or inconclusive.

CS(=O)(=O)Oc1ccc2c(c1)O/C(=C\C=C\c1ccccc1)C2=O	Cycloheximide cs 15, Shiga toxin inh 36
COc1ccc([N+](=O)[O-])cc1NC(=O)C(C)OC(=O)c1cccnc1Cl (stereo not given)	none
CCOc1ccc(-c2nc(CSCC(=O)NCCc3ccccc3)c(C)o2)cc1	none (no result: AmpC no deterg, AMA1-RON2 inh, Cycloheximide cs, SARS PLpro yeast, Shiga toxin inh)
COC(=O)Cc1ccc(NC(=S)NCc2ccc(S(N)(=O)=O)cc2)cc1	none
COc1ccccc1NC(=O)Nc1ccc2c(c1)nc(C)n2C	Cycloheximide cs 28
O=C(CN(c1ccc(Cl)cc1)S(=O)(=O)c1ccc(Cl)c([N+](=O)[O-])c1)NCCc1ccc(F)cc1	AmpC no deterg 31.6µM
O=C(CSc1nccn1Cc1ccco1)Nc1ccccc1F	Cycloheximide cs 30
O=C(O)c1ccccc1C(=O)OCc1ccccc1	none (no result: AmpC no deterg, SARS PLpro yeast)
COC(=O)c1ccc(COc2c(F)c(F)cc(F)c2F)o1	none
Cc1[nH]n(-c2ncc(-c3ccc(Cl)cc3)s2)c(=O)c1C(c1ccc(Cl)cc1)C(C#N)C#N (stereo not given)	AmpC no deterg 40µM
Cc1nn(CC(=O)N2CCCc3ccccc32)c(C)c1[N+](=O)[O-]	Cycloheximide cs 28
O=[N+]([O-])c1ccc(N/N=C/c2cccnc2)cc1	Cycloheximide cs 33, Shiga toxin inh 41
COc1ccc(C(=O)NC(=S)N(Cc2ccccc2)Cc2ccccc2)cc1	Cycloheximide cs 32, Shiga toxin inh 144
O=C(Nc1ccc(Br)cc1)Nn1cnnc1	Cycloheximide cs 11.5
Cc1ccc(-c2cc(C(=O)Nc3cnn(C(C)C)c3)no2)cc1	Cycloheximide cs 22
CCOc1ccc2oc(C(=O)N(C)CCc3ccc(OC)c(OC)c3)c(C)c2c1	AmpC inh detg inconclusive (no result: Cycloheximide cs, Shiga toxin inh)
COc1ccccc1CN1CC(C(=O)NCc2cc(F)ccc2C)CCC1=O (stereo not given)	Cycloheximide cs 32, Shiga toxin inh 40
COc1ccc(C(=O)Nc2ccnn2C2CCN(C(=O)C3CCOC3)CC2)cc1 (stereo not given)	Cycloheximide cs 25.4, Shiga toxin inh 52.7
Cc1cccc(NC(=S)NC(=O)c2ccc(Br)o2)c1C	none
Cc1cc(/C=N\NC(=O)COc2cccc3cccnc23)c(C)n1-c1ccc(Br)cc1	none
COc1cccc(CN(C)C(=O)C2CCC(=O)N(Cc3cccc(F)c3)C2)c1 (stereo not given)	none
Cc1csc2c(=O)sc(NC(=O)c3ccc(F)cc3Cl)nc12	none
COCCCC1CCN(C(=O)C2CCC(=O)N(CCc3ccccc3)C2)CC1 (stereo not given)	AmpC inh detg inconclusive, Cycloheximide cs 46, Shiga toxin inh 56
COc1nc(-c2ccccc2)ccc1-c1noc(-c2cccnc2)n1	Cycloheximide cs 8.7
O=C(CCc1ccccc1)NCCc1ccc(F)cc1	Cycloheximide cs 27
CCc1ccc(/C=C2\Oc3cc(OS(C)(=O)=O)ccc3C2=O)cc1	Cycloheximide cs 14
COc1cc(NC(=O)Nc2ccc3c(c2)OCO3)cc(OC)c1OC	AmpC inh detg inconclusive
O=c1cc(-c2ccccc2)nc2cc(-c3ccc(F)cc3)[nH]n12	none (no result: AmpC no deterg, Cycloheximide cs, SARS PLpro yeast, Shiga toxin inh)
CCn1cc[n+](C)c1P(c1ccccc1)c1ccccc1	none
Cc1c(NC(=O)c2ccc(Cl)nc2)cccc1-c1nc2cccnc2s1	none
COc1ccc(N2C(=O)C(F)(F)C2c2cccc(F)c2)cc1 (stereo not given)	none
CN(C(=O)C1CCCCN1S(=O)(=O)c1ccccc1)c1ccccc1 (stereo not given)	none (no result: AmpC inh detg, Cycloheximide cs, Shiga toxin inh)
Oc1[nH]c2ccccc2c1N=NC(=S)NCCc1ccccc1	AmpC no deterg 25µM, AmpC inh detg inconclusive
N#C/C(=C\c1cccc([N+](=O)[O-])c1)C(=O)Nc1cccnc1	none
Cc1ccc(C(=O)N/C(=C\c2ccc(Cl)cc2)C(=O)NCCCN2CCOCC2)cc1	none
O=S1(=O)N=C(Nc2nc3c(s2)CCCC3)c2ccccc21	AmpC inh detg inconclusive, Cycloheximide cs 28, Shiga toxin inh 57
Cc1cccc(-c2noc(-c3cccnc3NCc3ccc(Cl)cc3)n2)c1	none (no result: AmpC no deterg, AMA1-RON2 inh, Cycloheximide cs, SARS PLpro yeast, Shiga toxin inh)
Cc1cccc(CNC(=O)C2CCC(=O)N(Cc3ccccc3F)C2)n1 (stereo not given)	none
CCN(CC)C(=O)c1cccc(NC(=O)c2ccc3c(=O)n4c(nc3c2)CCC4)c1	none (no result: Cycloheximide cs, Shiga toxin inh)
Cc1cccnc1NC(=O)Nc1cccc(F)c1	none (no result: AmpC no deterg, AmpC inh detg, Cycloheximide cs, SARS PLpro yeast, Shiga toxin inh)
CN(C)S(=O)(=O)c1cccc(NC(=O)Cc2ccc(-c3ccccc3)cc2)c1	none (no result: SARS PLpro yeast)
CCOC(=O)N1CCN(Cc2nc3cc(NC(=O)c4cccs4)ccc3n2C)CC1	none
COc1cc(OC)cc(C(=O)NNC(=S)Nc2ccccc2OC)c1	none
COc1cc(SC)ccc1C(=O)Nc1cccc(C2OCCCO2)c1	Cycloheximide cs 31.6, Shiga toxin inh 70.7
C=CCNc1nc(Nc2ccccc2F)nc(OCC)n1	Cycloheximide cs 47, Shiga toxin inh 123
CN(C)c1ccc(/C=N/c2cc(-c3ccccc3)nn2-c2ccccc2)cc1	Cycloheximide cs 39, Shiga toxin inh 57
COc1ccc(C(=O)N[C@H](C(=O)OCC(=O)NC(=O)c2cccn2C)C(C)C)cc1	Cycloheximide cs 15.5
Cc1cccnc1NC(=O)c1ccc(OCc2c(C)noc2C)cc1	Cycloheximide cs 22, Shiga toxin inh 52
Nc1[nH]n(-c2ccccc2)c(=O)c1N=Nc1ccccc1[N+](=O)[O-]	Cycloheximide cs 13
S=C(Nc1ccccc1)N1CCOCCOCCN(C(=S)Nc2ccccc2)CCOCCOCC1	none
Cc1ccc(S(=O)(=O)NC(=O)Nc2nnc(C)s2)cc1	AmpC no deterg 0.4µM
CC1(C)Cc2nc3sc4c(OCc5ccccc5)ncnc4c3cc2CO1	none
COc1ccc(Cc2nc3ccc(C(=O)N4CCCC4)cc3o2)cc1	Cycloheximide cs 70, Shiga toxin inh 106
COc1cc2c(cc1NC(=O)Cc1ccc(C)cc1)oc1ccccc12	Cycloheximide cs 73.1, Shiga toxin inh 93.2
Cc1ccc(NC(=O)CC(=O)c2ccccc2)cc1C	Cycloheximide cs 34, Shiga toxin inh 101
CCOC(=O)N1CCC(NC(=O)CS(=O)(=O)Cc2nc(-c3ccccc3Cl)oc2C)CC1	none
CC(=O)c1cccc(OCc2cc(C(=O)N(C)CCc3cnn(C)c3)no2)c1	none
COc1cc(NC(=O)CSc2nccn2C)cc(OC)c1OC	none (no result: AmpC no deterg, AMA1-RON2 inh, Cycloheximide cs, SARS PLpro yeast, Shiga toxin inh)
Cc1ccc(C=NCc2ccncc2)c(O)c1	none
COc1ccc(NC(=O)C(Cl)=C(Cl)Cl)cn1	AmpC inh detg inconclusive, Cycloheximide cs 22.6
COC(=O)c1sc(Nc2ccccc2)nc1C	Cycloheximide cs 35, SARS PLpro yeast inconclusive, Shiga toxin inh 104
Cn1nc(C(=O)OCC(=O)NCCc2ccccc2)c2ccccc2c1=O	Cycloheximide cs 27

Screening results (PubChem BioAssay)
